Measured values as given in PubChem BioAssay AID1259418 (Broad Institute, 2018).
In all, about 3,400 compounds went through this assay and about 840 (25%) were called active. Another 11% or so got no clear call; they are omitted.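 Rule for the calls: active = fitted half-maximal concentration of signal decrease at or below twice the sample's top tested concentration; inconclusive = flat curve between -70 and -30 percent, or poor fit; inactive = flat within 30 percent, signal rise, or potency above limit.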 Only a sample is shown. Entries with a potency or affinity are not part of this list.

assay: T. gondii growth inhibition with IFN-gamma, dose response, cell-based, ME49Luc, HeLa, luciferase, 72 h (AID 1259418); details: T. gondii ME49Luc in IFN-y HeLa, hits give low values, -100% = high-dose IFN-γ control wells; at 19.5 µM unless noted

Compound | max activity
CC(C)CCNC(=O)CC1Nc2c3ccccc3nc(=S)n2C1=O (configuration not stated) | 41.3% (inactive)
CCOc1ccccc1NC(=O)CN1CCC2(CC1)N=C(c1cccc(Cl)c1)C(=O)N2 | 5.75% (inactive)
COc1ccccc1-c1nc(Cn2nnc(-c3nc(-c4cccc(F)c4)no3)c2C)c(C)o1 | -3.46% [at 1.35 µM] (inactive)
Cc1ccc(-c2nc(Cn3nnc(-c4nc(-c5cccc(C)c5)no4)c3C)c(C)o2)cc1 | -13% [at 5 µM] (inactive)
O=C(NC1CCCCC1)N1C[C@@H]2N[C@H](C1)C2c1ccc(-c2ccc(F)cc2)cc1 (some centres not stated) | 23.1% [at 10 µM] (inactive)
Cc1ccccc1-c1ccc(C2[C@@H]3CN(C(=O)C4CCOCC4)C[C@H]2N3)cc1 (some centres not stated) | 20.5% (inactive)
CCCNC(=O)N1CCc2nc(-c3ccc(OC)cc3)sc2C1 | 12.7% [at 10 µM] (inactive)
Cc1ccc(NC(=O)COc2nc(C)nc3ccccc23)c(C)c1 | 13.8% [at 0.68 µM] (inactive)
COc1ccc(-c2nc(Nc3ccc(F)c(Cl)c3)c3ccccc3n2)cc1 | 19.7% (inactive)
CO[C@H]1CCN(c2ccc(C)nn2)[C@H]1Cc1cnn(C)c1 | -9.84% [at 1.2 µM] (inactive)
Cc1nc(-c2ccc(F)cc2)sc1-c1ccc(SCc2ccccc2Cl)nn1 | 10% [at 0.16 µM] (inactive)
Cc1ccc(-c2nc(Cn3nnc(-c4nc(-c5ccccc5Cl)no4)c3C)c(C)o2)cc1 | -11.4% [at 2.6 µM] (inactive)
CC(CCc1ccccc1)Nc1nc(-c2ccc(Cl)cc2)nc2ccccc12 (configuration not stated) | -14.3% [at 5 µM] (inactive)
COc1ccc(-c2nc(N3CCN(c4cccc(C)c4C)CC3)c3ccccc3n2)cc1 | 17% (inactive)
Cc1ccc(-c2nc3c(s2)CN(C(=O)NCc2ccccc2)CC3)cc1 | -24.6% [at 0.35 µM] (inactive)
CCCNC(=O)N1CCc2nc(-c3ccc(C)cc3)sc2C1 | -30.1% [at 0.16 µM] (inactive)
O=C(Nc1ccc(-c2nc(-c3ccccc3)co2)cc1)c1ccccc1F | -7.4% [at 10 µM] (inactive)
COCCN1C(=O)CCC12CCC(NC(=O)c1cc(C)on1)CC2 (configuration not stated) | 12.8% (inactive)
Cc1ccc(S(=O)(=O)N2CCC3(CC2)NCCN=C3NC2CCCC2)cc1C | 15.2% [at 1.35 µM] (inactive)
Cc1cc(C)cc(S(=O)(=O)N2CCC3(CC2)NCCN=C3NC2CCCC2)c1 | 8.57% [at 0.35 µM] (inactive)
Cc1cc(C)c(S(=O)(=O)N2CCC3(CC2)NCCN=C3NC2CCCC2)cc1C | -17.7% (inactive)
CCOc1ccc(-c2ccc(OCCNC(=O)c3sc(-c4ccccc4)nc3C)nn2)cc1 | 10.6% (inactive)
O=C(CCn1cnc2cc(-c3noc(Cc4c[nH]c5ccccc45)n3)ccc21)N1CCCC1 | 27.3% (inactive)
CCCC(=O)Nc1ccc(-c2nc(-c3ccc(C)cc3C)co2)cc1 | -18.1% [at 1.35 µM] (inactive)

Compound | max activity
O=C(COc1ccc(F)cc1)Nc1ccc2c(c1)CCC(=O)N2 | -4.48% [at 1.35 µM] (inactive)
Cc1cccc(C(=O)Nc2ccc(-c3nc(-c4ccccc4)co3)cc2)c1 | 70.1% (inactive)
COc1ccc(-c2nc(Cn3nnc(-c4nc(-c5ccc(SC)cc5)no4)c3C)c(C)o2)cc1 | -6.45% [at 5 µM] (inactive)
COc1ccccc1S(=O)(=O)N1CC[C@H]2[C@H](CO)Nc3ccc(-c4ccc(C#N)cc4)cc3[C@H]21 | 23% [at 21 µM] (inactive)
O=S(=O)(c1ccccc1F)N1CC[C@@H]2[C@H](CO)Nc3ccc(C4=CCCCC4)cc3[C@@H]21 | 7.48% [at 10 µM] (inactive)
Cc1cccc(S(=O)(=O)N2CC[C@@H]3[C@H](CO)Nc4ccc(-c5ccccc5F)cc4[C@@H]32)c1 | 25.7% [at 10 µM] (inactive)
O=S(=O)(c1ccccc1F)N1CC[C@H]2[C@H](CO)Nc3ccc(C4=CCCCC4)cc3[C@H]21 | 39.3% [at 10 µM] (inactive)
O=S(=O)(c1ccccc1F)N1CC[C@@H]2[C@@H](CO)Nc3ccc(C4=CCCCC4)cc3[C@@H]21 | 37.4% [at 10 µM] (inactive)
CC(=O)NCC(=O)N1CCC2(CC1)CC(c1ccccc1)C(=O)N2 (configuration not stated) | 28.8% (inactive)
COc1ccc(NC(=O)Nc2ccc(-c3nc(-c4cc(C)ccc4C)co3)cc2)c(OC)c1 | 9.16% [at 5 µM] (inactive)
CS(=O)(=O)NCc1cnc2n1CCN(Cc1cccs1)CC2 | 48.8% (inactive)
CCN1C(=O)CCc2cc(NC(=O)Cc3ccccc3Cl)ccc21 | -5.27% [at 0.16 µM] (inactive)
COc1ccc(-c2nc(NCCC3=CCCCC3)c3ccccc3n2)cc1 | -27.2% [at 1.35 µM] (inactive)
CN1[C@@H]2Cn3c(ccc(/C=C/c4ccccc4)c3=O)[C@H]1[C@@H](C(=O)NC1Cc3ccccc3C1)[C@@H]2CO | 15.2% [at 5 µM] (inactive)
Cc1ccc2c(c1C)-n1cccc1C1(CCN(C(=O)c3ccco3)CC1)N2 | 10.9% [at 0.16 µM] (inactive)
Cc1ccc(-c2nc(CSc3nc4c(c(=O)[nH]3)CN(Cc3ccc(F)cc3)CC4)c(C)o2)cc1 | 26% [at 0.16 µM] (inactive)
Cc1ccc(-c2nc(CSc3nc4c(c(=O)[nH]3)CN(Cc3ccccc3)CC4)c(C)o2)cc1 | -18% [at 0.68 µM] (inactive)
Cc1oc(-c2ccccc2)nc1CSc1nc2c(c(=O)[nH]1)CN(Cc1ccc(Cl)cc1)CC2 | 14.5% [at 0.16 µM] (inactive)
COc1ccc(CN2CCc3nc(SCc4nc(-c5ccc(C)cc5)oc4C)[nH]c(=O)c3C2)cc1 | 16.3% (inactive)
Cc1nc(-c2ccc(F)cc2)sc1-c1ccc(SCCN2CCOCC2)nn1 | 231% (inactive)
O=C(Nc1ccc(F)cc1)Nc1ccc(-c2nc(-c3cccc(Br)c3)co2)cc1 | 4.84% [at 10 µM] (inactive)
COc1ccc(-c2nc(N3CCCC(C)C3)c3ccccc3n2)cc1 (configuration not stated) | 20.4% [at 1.35 µM] (inactive)
O=C(CCC1N=C2c3ccccc3N=C(SCc3cc(=O)n4ccccc4n3)N2C1=O)NCc1ccc2c(c1)OCO2 (configuration not stated) | 14.1% [at 0.35 µM] (inactive)
O=C(CC1N=C2c3ccccc3N=C(SCc3cc(=O)n4cc(Cl)ccc4n3)N2C1=O)NCc1cccs1 (configuration not stated) | 41.3% [at 0.35 µM] (inactive)

Compound | max activity
CCOC(=O)CSC1=Nc2ccccc2C2=NC(CCC(=O)NCc3cccs3)C(=O)N12 (configuration not stated) | 13.6% [at 10 µM] (inactive)
Cc1ccc(CSC2=Nc3ccccc3C3=NC(CC(=O)NCc4cccs4)C(=O)N23)c(C)c1 (configuration not stated) | 21.5% [at 0.68 µM] (inactive)
O=C(CCC1N=C2c3ccccc3N=C(SCc3cc(=O)n4ccccc4n3)N2C1=O)NCc1cccs1 (configuration not stated) | 13.4% [at 0.16 µM] (inactive)
COc1ccccc1CNC(=O)CC1N=C2c3ccccc3N=C(SCc3ccc(F)cc3)N2C1=O (configuration not stated) | 11.2% [at 10 µM] (inactive)
Cc1c(Cl)cccc1NC(=O)CN1CCC2(CC1)N=C(c1ccc(F)cc1)C(=O)N2 | -21.7% [at 1.35 µM] (inactive)
Cc1ccc(CC(=O)Nc2ccc(-c3nc(-c4ccc(C)cc4)co3)cc2)cc1 | 19.1% [at 10 µM] (inactive)
Cc1oc(-c2ccccc2)nc1Cn1nnc(-c2nc(-c3ccc(Cl)c(F)c3)no2)c1C | 7.02% (inactive)
Cc1cccc(C2=NC3(CCN(CC(=O)Nc4ccc(C)c(F)c4)CC3)NC2=O)c1 | -23% (inactive)
N#Cc1c(N2C[C@@H]3NCCO[C@H]3C2)c(F)cc2c(=O)c(C(=O)O)cn(C3CC3)c12 | 13.7% (inactive)
COC(=O)Cn1cc(CN2CCCC2c2cc(C(C)C)on2)c2cc(OC)ccc21 (configuration not stated) | 14.7% (inactive)
COc1ccc2c(c1)NC1(CCN(C(=O)Cc3ccc(C)cc3)CC1)c1cccn1-2 | 5.57% [at 0.35 µM] (inactive)
CCCCc1ccc(Nc2ncnc3c2cnn3-c2ccc(Cl)cc2)cc1 | -18.1% [at 5 µM] (inactive)
Cc1cccc(-c2nc(CN3CCc4c(sc5c4CCCC5)C3c3ccccc3)c(C)o2)c1 (configuration not stated) | 18.5% (inactive)
O=C(CCC1N=C2c3ccccc3N=C(SCc3ccccc3F)N2C1=O)NCc1ccc2c(c1)OCO2 (configuration not stated) | 17.7% [at 0.16 µM] (inactive)
O=C(CCC1N=C2c3ccccc3N=C(SCc3ccc(F)cc3)N2C1=O)NCc1cccs1 (configuration not stated) | 11.9% [at 1.35 µM] (inactive)
O=C(CCC1N=C2c3ccccc3N=C(SCc3ccc(Cl)cc3)N2C1=O)NCc1ccc2c(c1)OCO2 (configuration not stated) | -24.4% [at 0.35 µM] (inactive)
Cc1ccc(CSC2=Nc3ccccc3C3=NC(CC(=O)NCc4cccs4)C(=O)N23)cc1 (configuration not stated) | 21.6% [at 2.6 µM] (inactive)
O=C(CC1N=C2c3ccccc3N=C(SCc3ccc(Cl)cc3)N2C1=O)NC1CCCCC1 (configuration not stated) | -16.8% [at 0.35 µM] (inactive)
Cc1ccc2c(c1)cc(S(=O)(=O)c1ccccc1)c(=O)n2CC(=O)NC1CCCC1 | -10.6% [at 0.35 µM] (inactive)
COc1ccc(CNC(=O)Nc2ccc(-c3nc(-c4ccccc4)co3)cc2)cc1 | 134% (inactive)
O=C(Cc1ccccc1)N1CCC2(CC1)Nc1cc(F)ccc1-n1cccc12 | 8.98% [at 0.68 µM] (inactive)
COc1ccccc1CNC(=O)CCC1N=C2c3ccccc3N=C(SCC#N)N2C1=O (configuration not stated) | 14.4% [at 1.35 µM] (inactive)
C=CCNc1ncnc2c1cnn2-c1ccc(Cl)cc1 | 134% [at 0.35 µM] (inactive)
CCOC(=O)CC(=O)Nc1ccc(-c2nc(-c3cc(C)ccc3C)co2)cc1 | -6.71% [at 0.35 µM] (inactive)
